In PubChem BioAssay (NCATS):
Results filed as inconclusive are left out. Calls of active or inactive are those of the source. Unless noted, calls follow the shape of the dose curve; as a rule, active = well fitted curve in the direction sought with a large enough effect; inconclusive = small, poorly fitted or top-dose-only effect, or another doubt; inactive = no such curve, though single readings can be large; an effect the other way counts as inactive or inconclusive.

Assays:
[1] = qHTS for Inhibitors of the Functional Ribonucleoprotein Complex (vRNP) of Lassa (LASV) Arenavirus: LASV Primary Screen - GLuc reporter signal (AID 1347082; calls by dose curve; tested in HEK293 reporter line; also: nearly all actives have a fitted effect of over 60% in size; also: potency is read from the fitted curve at half-maximal effect; as to activity change, negative = inhibition: % is scaled to controls: 0 for no effect and ±100 for the full control effect)
[2] = qHTS for Inhibitors of the Functional Ribonucleoprotein Complex (vRNP) of Lassa (LASV) Arenavirus: Viability assay - alamar blue signal for LASV Primary Screen (AID 1347083; calls by dose curve; tested in HEK293 reporter line; also: nearly all actives have a fitted effect of over 80% in size; also: potency is read from the fitted curve at half-maximal effect)
[3] = qHTS for Inhibitors of the Functional Ribonucleoprotein Complex (vRNP) of Lymphocytic Choriomeningitis Arenaviruses (LCMV): Viability assay - alamar blue signal for LCMV Primary Screen (AID 1347085; calls by dose curve; tested in HEK293 reporter line; also: nearly all actives have a fitted effect of over 80% in size; also: potency is read from the fitted curve at half-maximal effect)
[4] = target: Nucleoprotein (Lymphocytic choriomeningitis virus (strain Armstrong)) (UniProt P09992); assay: qHTS for Inhibitors of the Functional Ribonucleoprotein Complex (vRNP) of Lymphocytic Choriomeningitis Arenaviruses (LCMV): LCMV Primary Screen - GLuc reporter signal (AID 1347086; calls by dose curve; also: nearly all actives have a fitted effect of over 70% in size; also: potency is read from the fitted curve at half-maximal effect; as to activity change, negative = inhibition: % is scaled to controls: 0 for no effect and ±100 for the full control effect)
Nucleoprotein (Lymphocytic choriomeningitis virus (strain Armstrong)), sequence (P09992 whole entry, looked up): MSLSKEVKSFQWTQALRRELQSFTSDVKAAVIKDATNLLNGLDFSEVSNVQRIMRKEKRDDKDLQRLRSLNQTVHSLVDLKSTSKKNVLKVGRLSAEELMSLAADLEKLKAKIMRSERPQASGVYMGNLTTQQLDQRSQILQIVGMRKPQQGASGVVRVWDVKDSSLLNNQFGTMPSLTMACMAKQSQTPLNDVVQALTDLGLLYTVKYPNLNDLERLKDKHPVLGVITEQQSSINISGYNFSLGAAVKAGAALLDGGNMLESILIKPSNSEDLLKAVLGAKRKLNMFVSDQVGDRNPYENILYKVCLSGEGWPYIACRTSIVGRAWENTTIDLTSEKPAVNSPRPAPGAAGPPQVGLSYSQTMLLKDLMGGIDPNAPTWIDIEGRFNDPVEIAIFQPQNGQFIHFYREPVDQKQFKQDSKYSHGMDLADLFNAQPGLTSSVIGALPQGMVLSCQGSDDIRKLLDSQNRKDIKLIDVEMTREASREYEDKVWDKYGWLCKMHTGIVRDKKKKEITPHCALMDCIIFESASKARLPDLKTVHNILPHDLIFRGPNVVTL

[5] = Confirmatory qHTS for activators (rescue) of SARS-CoV-2 Cytopathic Effect (CPE) (AID 1508606; calls by dose curve; also: potency is read from the fitted curve at half-maximal effect; nearly all actives have a fitted effect of over 70% in size)
[6] = Primary qHTS to identify inhibitors of SARS-CoV-2 cell entry (AID 1645846; calls by dose curve; also: nearly all actives have a fitted effect of over 45% in size); settings: activity change, negative = inhibition: at 57.1 µM (top of the series) unless noted
Outline: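 Data are normalized to wells receiving SARS-CoV-2-S pseudoparticles and those given bald particles. Entry signal was luciferase luminescence in stable hACE2 Expi293F cells, 48 hr post-infection, after 1 hr compound pretreatment.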

[7] = Primary qHTS for small molecule stabilizers of the endoplasmic reticulum resident proteome: Secreted ER Calcium Modulated Protein (SERCaMP) assay (AID 1508630); also: % is scaled to controls: 0 for no effect and ±100 for the full control effect
Outline: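 The SH-SY5Y reporter protocol was run at 3 concentrations up to 38.3 uM (primary) or 11 concentrations (follow-up): 16 h compound, 100 nM thapsigargin for 4 h, then extracellular luciferase luminescence.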

[8] = target: Cytochrome P450 3A4 (Homo sapiens) (UniProt P08684); assay: qHTS Assay for Inhibitors and Substrates of Cytochrome P450 3A4 (AID 884); also: % is scaled to controls: 0 for no effect and ±100 for the full control effect; nearly all actives have a fitted effect of over 50% in size
Cytochrome P450 3A4 (Homo sapiens), sequence (P08684 whole entry, looked up): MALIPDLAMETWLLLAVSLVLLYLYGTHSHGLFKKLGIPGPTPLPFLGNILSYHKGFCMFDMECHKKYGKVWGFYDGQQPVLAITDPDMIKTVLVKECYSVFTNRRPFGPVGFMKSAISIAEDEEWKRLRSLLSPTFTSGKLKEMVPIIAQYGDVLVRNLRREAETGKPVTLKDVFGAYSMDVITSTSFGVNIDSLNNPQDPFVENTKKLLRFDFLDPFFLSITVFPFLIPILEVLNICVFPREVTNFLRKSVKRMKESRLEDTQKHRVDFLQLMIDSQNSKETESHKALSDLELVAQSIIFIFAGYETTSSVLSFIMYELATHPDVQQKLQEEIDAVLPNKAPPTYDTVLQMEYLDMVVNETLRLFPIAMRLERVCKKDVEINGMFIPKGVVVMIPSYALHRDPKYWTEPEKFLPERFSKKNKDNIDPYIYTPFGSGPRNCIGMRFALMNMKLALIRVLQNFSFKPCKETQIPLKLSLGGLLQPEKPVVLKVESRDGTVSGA
Outline: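 Luminescent readout of luciferin produced by CYP3A4 (20 nM) dealkylation of Luciferin-PPXE, 25 uM (its KM). NADPH-driven reaction ran 60 min at RT after 10 min compound preincubation; data scaled to 57 uM ketoconazole as 100% inhibition.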

[9] = qHTS Assay for Lipid Storage Modulators (AID 1519; calls by dose curve; as to activity change, negative = inhibition: % is scaled to controls: 0 for no effect and ±100 for the full control effect); settings: Drosophila S3 cells, BODIPY lipid droplet/cell ratio, laser cytometry, cells loaded with oleic acid
Outline: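 Cells seeded at 5,000 per well were treated with compounds over a concentration series and loaded with oleic acid (400 uM, as added). Lipid droplet fluorescence (488 nm excitation, 500-530 nm channel) was read by laser-scanning cytometry and normalized to 20 uM Triacsin C.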

[10] = target: Ubiquitin carboxyl-terminal hydrolase 1 (Homo sapiens) (UniProt O94782); assay: Inhibitors of USP1/UAF1: Pilot qHTS (AID 504865);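 also: rhodamine fluorescence freed from ubiquitin-rhodamine substrate followed over time; top concentration of the series differs between compounds; % is scaled to controls: 0 for no effect and ±100 for the full control effect; nearly all actives have a fitted effect of over 35% in size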
Ubiquitin carboxyl-terminal hydrolase 1 (Homo sapiens), sequence (O94782 whole entry, looked up): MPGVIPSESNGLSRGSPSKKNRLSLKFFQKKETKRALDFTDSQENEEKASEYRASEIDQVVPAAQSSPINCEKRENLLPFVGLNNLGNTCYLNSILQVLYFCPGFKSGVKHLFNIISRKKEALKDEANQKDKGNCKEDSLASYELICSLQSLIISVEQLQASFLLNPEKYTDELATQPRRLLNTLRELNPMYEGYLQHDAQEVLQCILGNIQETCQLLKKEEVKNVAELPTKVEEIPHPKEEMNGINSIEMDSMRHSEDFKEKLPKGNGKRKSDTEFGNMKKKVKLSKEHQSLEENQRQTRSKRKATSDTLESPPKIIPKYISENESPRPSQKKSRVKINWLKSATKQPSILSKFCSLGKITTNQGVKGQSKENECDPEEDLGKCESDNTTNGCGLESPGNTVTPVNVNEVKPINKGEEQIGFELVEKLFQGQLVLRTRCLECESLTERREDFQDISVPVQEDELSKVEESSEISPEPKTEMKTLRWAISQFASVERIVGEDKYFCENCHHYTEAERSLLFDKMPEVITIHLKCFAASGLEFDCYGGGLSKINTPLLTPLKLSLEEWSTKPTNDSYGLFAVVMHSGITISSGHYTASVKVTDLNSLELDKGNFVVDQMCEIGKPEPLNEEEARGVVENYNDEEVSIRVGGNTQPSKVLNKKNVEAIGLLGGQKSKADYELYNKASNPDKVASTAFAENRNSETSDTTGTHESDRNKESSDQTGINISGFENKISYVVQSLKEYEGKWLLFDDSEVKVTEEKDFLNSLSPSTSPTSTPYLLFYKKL
Outline: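 Kinetic fluorescence assay: 1nM USP1/UAF1, 15 min compound preincubation, then 150nM Ub-Rho; 480/540 nm.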

[11] = target: DNA dC->dU-editing enzyme APOBEC-3G (Homo sapiens) (UniProt Q9HC16); assay: qHTS for inhibitors of Vif-A3G interactions: Validation (AID 588379); also: 0% is about no effect
DNA dC->dU-editing enzyme APOBEC-3G (Homo sapiens), sequence (Q9HC16 whole entry, looked up): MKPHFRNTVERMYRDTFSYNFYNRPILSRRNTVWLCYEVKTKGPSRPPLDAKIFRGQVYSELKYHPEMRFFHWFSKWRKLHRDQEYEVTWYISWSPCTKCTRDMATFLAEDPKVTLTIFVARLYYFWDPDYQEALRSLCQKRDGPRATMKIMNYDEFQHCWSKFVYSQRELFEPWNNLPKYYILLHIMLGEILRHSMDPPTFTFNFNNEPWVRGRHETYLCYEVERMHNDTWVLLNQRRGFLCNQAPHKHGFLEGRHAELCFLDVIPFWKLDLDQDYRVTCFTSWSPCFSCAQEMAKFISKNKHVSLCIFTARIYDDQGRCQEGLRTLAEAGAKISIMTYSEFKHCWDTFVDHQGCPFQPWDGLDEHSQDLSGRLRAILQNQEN
Outline: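 Yellow fluorescence (Ex 488, Em 500-530) of Vif-coexpressing HeLa A3G-eYFP cells, scanned by Acumen cytometer, reports blocked A3G degradation. Cells plated at 700/well overnight at 37 deg C before compound addition, then a further overnight compound incubation at 37 deg C.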

[12] = target: Cytochrome P450 2C19 (Homo sapiens) (UniProt P33261); assay: qHTS Assay for Inhibitors and Substrates of Cytochrome P450 2C19 (AID 899); also: potency is read from the fitted curve at half-maximal effect; nearly all actives have a fitted effect of over 60% in size
Cytochrome P450 2C19 (Homo sapiens), sequence (P33261 whole entry, looked up): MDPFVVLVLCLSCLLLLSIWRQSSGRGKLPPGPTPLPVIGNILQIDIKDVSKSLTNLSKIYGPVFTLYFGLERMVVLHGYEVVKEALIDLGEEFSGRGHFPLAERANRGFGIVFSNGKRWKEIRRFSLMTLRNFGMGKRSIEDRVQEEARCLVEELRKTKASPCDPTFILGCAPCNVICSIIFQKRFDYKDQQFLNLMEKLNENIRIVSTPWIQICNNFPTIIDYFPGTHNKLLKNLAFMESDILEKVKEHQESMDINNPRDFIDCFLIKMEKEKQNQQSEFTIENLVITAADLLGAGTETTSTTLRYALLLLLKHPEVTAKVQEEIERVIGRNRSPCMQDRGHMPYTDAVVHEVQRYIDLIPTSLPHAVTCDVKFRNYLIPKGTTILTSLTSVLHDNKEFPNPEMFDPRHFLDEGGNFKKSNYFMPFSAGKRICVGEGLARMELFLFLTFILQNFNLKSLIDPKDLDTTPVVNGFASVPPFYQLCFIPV
Outline: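 NADPH-dependent conversion of Luciferin-H EGE (10uM, at KM) by 5nM enzyme in 50mM KPO4, 60 min at 37C following 10 min compound preincubation. Stopped with luciferin detection buffer; luminescence read after 20 min.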

[13] = qHTS profiling of the MIPE4 collection as inhibitors of Plasmodium falciparum (DD2) proliferation (AID 743345; call rule not given here); settings: P. falciparum Dd2 in erythrocytes, SYBR Green DNA, 72 h; at 28.5 µM (top of the series) unless noted
Outline: (§1)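 Parasite DNA was quantified by SYBR Green I fluorescence (ex 485, em 535 nm) after overnight lysis in saponin/Triton buffer at room temperature. Cultures at 0.3% parasitemia and 2.5% hematocrit were first exposed to compound for 72 h at 37 C; signals were normalised to artemisinin (0.29 uM) and vehicle wells.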

[14] = qHTS profiling of the MIPE4 collection as inhibitors of Plasmodium falciparum (DD2) proliferation (Rep 2) (AID 743346; call rule not given here); settings: P. falciparum Dd2 in erythrocytes, SYBR Green DNA, 72 h; at 28.5 µM (top of the series) unless noted
Outline: as §1

[15] = Cytotoxicity counterscreen for inhibitors of SARS-CoV-2 cell entry (AID 1645845; calls by dose curve; also: % is scaled to controls: 0 for no effect and ±100 for the full control effect; nearly all actives have a fitted effect of over 50% in size)
Outline: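 After a 15 min room-temperature ATPLite 1step step, luminescence reflected ATP remaining in HEK293-ACE2 cells exposed to compound for 1 h plus 48 h at 37 C, with percent activity set by cell and no-cell controls.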

[16] = target: Cytochrome P450 2C9 (Homo sapiens) (UniProt P11712); assay: qHTS Assay for Inhibitors and Substrates of Cytochrome P450 2C9 (AID 883); also: % is scaled to controls: 0 for no effect and ±100 for the full control effect; nearly all actives have a fitted effect of over 60% in size
Cytochrome P450 2C9 (Homo sapiens), sequence (P11712 whole entry, looked up): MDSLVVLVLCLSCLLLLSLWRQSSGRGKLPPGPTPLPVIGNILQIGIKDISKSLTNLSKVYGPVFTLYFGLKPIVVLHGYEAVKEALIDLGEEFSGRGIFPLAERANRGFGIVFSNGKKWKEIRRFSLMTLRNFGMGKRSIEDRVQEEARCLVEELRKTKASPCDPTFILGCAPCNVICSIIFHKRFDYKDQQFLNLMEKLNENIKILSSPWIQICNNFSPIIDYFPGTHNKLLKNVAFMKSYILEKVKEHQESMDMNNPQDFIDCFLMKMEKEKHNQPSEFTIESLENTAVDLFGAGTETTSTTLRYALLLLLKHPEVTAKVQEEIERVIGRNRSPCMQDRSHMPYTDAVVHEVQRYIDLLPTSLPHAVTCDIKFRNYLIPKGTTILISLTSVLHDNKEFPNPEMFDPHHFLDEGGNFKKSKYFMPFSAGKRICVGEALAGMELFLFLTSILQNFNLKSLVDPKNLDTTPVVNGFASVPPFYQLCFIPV
Outline: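 A luminogenic readout tracked human CYP2C9 (10nM) converting deoxyluciferin (100uM, at KM) in 25mM KPO4 during 60 min at 37C with regenerated NADPH. Values normalized to 57uM sulphaphenazole as complete inhibition.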

[17] = target: Cytochrome P450 3A4 (Homo sapiens) (UniProt P08684); assay: qHTS Assay for Activators of Cytochrome P450 3A4 (AID 885); also: potency is read from the fitted curve at half-maximal effect; nearly all actives have a fitted effect of over 65% in size
Outline: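 Activators are scored by enhanced luminescence from CYP3A4 conversion of luciferin-PPXE (25uM, equal to KM) to luciferin, after 60 min at RT with an NADPH-regenerating system.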

[18] = target: Cytochrome P450 2D6 (Homo sapiens) (UniProt P10635); assay: qHTS Assay for Inhibitors and Substrates of Cytochrome P450 2D6 (AID 891); also: potency is read from the fitted curve at half-maximal effect; nearly all actives have a fitted effect of over 60% in size
Cytochrome P450 2D6 (Homo sapiens), sequence (P10635 whole entry, looked up): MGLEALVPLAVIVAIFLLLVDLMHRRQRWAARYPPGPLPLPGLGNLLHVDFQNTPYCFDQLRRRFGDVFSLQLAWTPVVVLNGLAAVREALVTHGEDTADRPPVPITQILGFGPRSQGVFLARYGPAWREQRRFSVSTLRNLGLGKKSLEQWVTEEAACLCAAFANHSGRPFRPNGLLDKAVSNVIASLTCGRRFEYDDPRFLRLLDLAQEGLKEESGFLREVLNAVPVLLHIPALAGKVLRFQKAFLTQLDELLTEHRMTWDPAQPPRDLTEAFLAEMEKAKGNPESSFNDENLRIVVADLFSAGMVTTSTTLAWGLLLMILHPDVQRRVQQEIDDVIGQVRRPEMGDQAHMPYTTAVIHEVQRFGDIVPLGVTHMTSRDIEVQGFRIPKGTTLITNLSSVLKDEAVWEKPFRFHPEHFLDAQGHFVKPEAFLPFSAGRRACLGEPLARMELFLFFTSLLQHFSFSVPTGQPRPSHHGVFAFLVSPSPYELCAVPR
Outline: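 Luminescent read-out of luciferin formed by 5 nM human CYP2D6 demethylating 30 uM Luciferin-ME EGE (Km level) over 60 min at room temperature after NADPH regeneration addition. Data normalized to full inhibition by 1.43 uM quinidine.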

[19] = qHTS Assay for Identification of Small Molecule Antagonists for Thrombopoietin (TPO) Signaling Pathway (AID 918); settings: TPO-dependent cell signaling reporter, antagonist mode
Outline: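 Inhibitors of TPO signaling are sought by stimulating IL-3-starved murine Ba/F3 cells (human TPO receptor, Glycoprotein IIb-driven luciferase) with TPO at its EC50 of 26 pM alongside compound. After 24 hrs at 37 C, reporter luminescence is measured.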

[20] = target: Muscarinic acetylcholine receptor M1 (Rattus norvegicus) (UniProt P08482); assay: qHTS Assay for Antagonists of Acetylcholine Muscarinic M1 Receptor: Kinetic Measurement of Intracellular Calcium Response (AID 943); also: potency is read from the fitted curve at half-maximal effect; nearly all actives have a fitted effect of over 75% in size
Muscarinic acetylcholine receptor M1 (Rattus norvegicus), sequence (P08482 whole entry, looked up): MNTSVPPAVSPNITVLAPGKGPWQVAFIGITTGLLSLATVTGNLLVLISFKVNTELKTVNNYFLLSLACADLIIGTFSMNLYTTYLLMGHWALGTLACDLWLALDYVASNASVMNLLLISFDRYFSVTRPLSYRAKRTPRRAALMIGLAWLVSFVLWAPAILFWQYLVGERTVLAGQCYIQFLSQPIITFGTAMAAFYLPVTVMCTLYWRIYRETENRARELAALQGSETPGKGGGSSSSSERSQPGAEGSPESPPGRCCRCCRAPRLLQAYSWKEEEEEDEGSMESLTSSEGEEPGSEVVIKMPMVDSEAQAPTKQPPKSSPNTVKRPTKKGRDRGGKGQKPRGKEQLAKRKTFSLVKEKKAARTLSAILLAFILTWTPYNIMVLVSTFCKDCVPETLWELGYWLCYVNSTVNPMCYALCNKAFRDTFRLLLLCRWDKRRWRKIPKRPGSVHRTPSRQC
Outline: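 Antagonism is measured as inhibition of the carbachol-evoked calcium rise in CHO cells transfected with rat M1. Cells are dye-loaded, exposed to compound for 10 min, then stimulated with 100 nM carbachol (EC80).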

[21] = target: Alpha-galactosidase (Coffea arabica) (UniProt Q42656); assay: Counterscreen for Glucocerebrosidase Inhibitors: qHTS Assay for Coffee Bean alpha-Galactosidase at pH 4.5 (AID 957);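 also: plate controls were enzyme alone for no effect and no enzyme for full effect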
Alpha-galactosidase (Coffea arabica), sequence (Q42656 whole entry, looked up): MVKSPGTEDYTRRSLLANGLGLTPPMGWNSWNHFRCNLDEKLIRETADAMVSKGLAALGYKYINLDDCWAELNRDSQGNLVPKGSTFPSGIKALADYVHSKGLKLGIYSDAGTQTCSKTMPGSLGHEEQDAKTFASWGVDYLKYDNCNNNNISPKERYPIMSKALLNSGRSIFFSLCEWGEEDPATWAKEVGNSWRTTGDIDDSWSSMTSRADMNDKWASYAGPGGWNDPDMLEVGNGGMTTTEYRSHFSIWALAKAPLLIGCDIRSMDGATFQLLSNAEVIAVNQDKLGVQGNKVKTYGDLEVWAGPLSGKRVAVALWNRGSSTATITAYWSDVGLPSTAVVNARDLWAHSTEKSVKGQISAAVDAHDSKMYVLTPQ
Outline: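 Enzyme is added first (2 nM final), then compounds titrated from 0.7 nM to 77 uM, then 80 uM 4-methylumbelliferyl alpha-D-galactopyranoside; after 20 min at room temperature a pH 10 NaOH/glycine stop precedes fluorescence reading at 365/440 nm.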

[22] = target: Alpha-galactosidase (Coffea arabica) (UniProt Q42656); assay: Counterscreen for Glucocerebrosidase Inhibitors: qHTS Assay for Coffee Bean alpha-Galactosidase at pH 5.9 (AID 998);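 also: plate controls were uninhibited enzyme for no effect and no-enzyme basal signal for full effect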
Outline: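 In 50 mM citric acid pH 5.9 with 0.005% Tween-20, coffee bean enzyme hydrolyses 80 uM 4-MU alpha-D-galactopyranoside over 20 min at RT. Activity is normalized to controls; AC50 comes from Hill-modelled concentration-response data.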

[23] = qHTS for differential inhibitors of proliferation of Plasmodium falciparum line 7G8 (AID 1815);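 also: potency is read from the fitted curve at half-maximal effect; parasite growth measured after three days of incubation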
[24] = qHTS for differential inhibitors of proliferation of Plasmodium falciparum line GB4 (AID 1816); settings: Potency: Plasmodium falciparum GB4 proliferation inhibition;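 also: potency is read from the fitted curve at half-maximal effect; parasite growth measured after 72 h incubation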
[25] = qHTS for differential inhibitors of proliferation of Plasmodium falciparum line 3D7 (AID 1876); also: potency is read from the fitted curve at half-maximal effect
[26] = qHTS for differential inhibitors of proliferation of Plasmodium falciparum line D10 (AID 1877);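 also: potency is read from the fitted curve at half-maximal effect; parasites grown with compound for 72 h before DNA staining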
[27] = qHTS for differential inhibitors of proliferation of Plasmodium falciparum line W2 (AID 1883); settings: Potency: Plasmodium falciparum W2 proliferation inhibition;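 also: potency is read from the fitted curve at half-maximal effect; parasites grown with compound for 72 h before lysis and staining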
[28] = qHTS for differential inhibitors of proliferation of Plasmodium falciparum line HB3 (AID 1886); settings: Potency: Plasmodium falciparum HB3 proliferation inhibition;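 also: potency is read from the fitted curve at half-maximal effect; parasites grown with compound for 72 h before SYBR Green readout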
[29] = High Content Imaging Cell-Based qHTS for Inhibitors of the mTORC1 Signaling Pathway in MEF Cells (AID 2667); also: potency is read from the fitted curve at half-maximal effect
Outline: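 Fixed-cell imaging of phospho-S6 (Ser235/236, Alexa-488) after 24 hrs of compound treatment at 37 degree Celsius. Signal was normalized to Hoechst, and thresholds from the highest and lowest wells split cells into % active versus % non-active.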

[30] = target: M-phase phosphoprotein 8 (Homo sapiens) (UniProt Q99549); assay: qHTS Validation Assay for Inhibitors for MPP8 Chromodomain Interactions with Methylated Histone Tails (AID 488949);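 also: AlphaScreen signal from MPP8 chromodomain bound to biotinylated H3K9me3 peptide; top concentration of the series differs between compounds; % is scaled to controls: 0 for no effect and ±100 for the full control effect; nearly all actives have a fitted effect of over 55% in size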
Outline: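 Disruption of the preformed MPP8–trimethyl-H3K9 peptide complex (both 50 nM, 30 min, RT) is measured after 30 min compound exposure, using AlphaScreen proximity beads; aurintricarboxylic acid titration serves as plate control.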

[31] = target: D(1A) dopamine receptor (Homo sapiens) (UniProt P21728); assay: HTS Assay for Allosteric Agonists of the Human D1 Dopamine Receptor: Primary Screen for Potentiators (AID 488982); also: 0% is about no effect
D(1A) dopamine receptor (Homo sapiens), sequence (P21728 whole entry, looked up): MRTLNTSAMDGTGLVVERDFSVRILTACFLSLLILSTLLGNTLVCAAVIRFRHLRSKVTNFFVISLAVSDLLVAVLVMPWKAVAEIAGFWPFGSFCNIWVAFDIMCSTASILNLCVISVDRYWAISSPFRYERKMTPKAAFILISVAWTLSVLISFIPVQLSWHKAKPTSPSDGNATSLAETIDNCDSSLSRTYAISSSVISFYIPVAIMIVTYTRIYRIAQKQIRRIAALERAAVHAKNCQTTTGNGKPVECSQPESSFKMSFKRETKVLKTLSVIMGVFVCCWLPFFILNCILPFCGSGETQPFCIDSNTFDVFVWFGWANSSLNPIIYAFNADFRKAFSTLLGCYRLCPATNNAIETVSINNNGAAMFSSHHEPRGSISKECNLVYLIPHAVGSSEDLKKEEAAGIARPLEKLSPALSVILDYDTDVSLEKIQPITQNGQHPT
Outline: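 Tetracycline-induced HEK293 T-REx cells force-coupled to calcium signalling were incubated overnight at 30 C and dye-loaded at room temperature. Calcium flux over 180 s after compound addition flagged agonists; a further 180 s read after EC20 dopamine flagged potentiators.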

[32] = Inducers of the Endoplasmic Reticulum Stress Response (ERSR) in human glioma: Validation (AID 504836); also: 0% is about no effect
Outline: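 Stably transfected U87-MG human glioma cells carrying a GRP78-based luminescent sensor were seeded at 1000 cells/well, pin-dosed with compounds and incubated 16 h. Luciferase reagent was then added, and end-point luminescence was read after 10 min at room temperature.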

[33] = Confirmation and Secondary Assay for Modulators of Hemoglobin Beta Chain Splicing at IVS2 654 locus (AID 910);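 also: per-well total GFP intensity by laser scanning cytometry after 2-day treatment; % of control where 0% means no effect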
Outline: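 HeLa cells stably carrying EGFP interrupted by mutant beta-globin IVS2-654 intron (CMV-driven) were treated with compound for 2 days at 37C; corrected splicing was scored as total peak GFP intensity per well (488 nm excitation, 500-520 nm emission).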

[34] = Confirmation and Secondary Assay for Modulators of Hemoglobin Beta Chain Splicing at IVS2 705 locus (AID 930);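 also: HeLa cells stably expressing the EGFP-705 splicing reporter; % of control where 0% means no effect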
Outline: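 Restored EGFP fluorescence after 2-day compound exposure reports splicing correction in IVS2-705 EGFP reporter HeLa cells; positive control was 500 nM splice-blocking PNA oligo. Signal measured as well total peak GFP intensity (488 nm excitation).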

[35] = measured here: cell count channel max response
[36] = measured here: lipid channel max response

OCCCNc1cc(-c2ccnc(Nc3cccc(Cl)c3)n2)ccn1
active: Potency [1] 0.306 µM | Potency [2] 0.193 µM | Potency [3] 0.769 µM | Potency [4] 0.968 µM | Potency [5] 5.62 µM
-94.2%: activity change, negative = inhibition [6]

CCN1C[C@]2(C)CC[C@H](OC)[C@@]34[C@H]1C1(OCO[C@@]15C[C@H](OC)C1C[C@]3(O)C5[C@H]1OC)[C@@H](O)[C@H]24
inactive: Potency [1] | Potency [2] | Potency [3] | Potency [4] | Potency [7]

C/C=C1/CN2CC[C@]34C(=C(C=O)[C@@H]1C[C@H]23)Nc1c(O)cccc14
inactive: Potency [1] | Potency [2] | Potency [3] | Potency [4] | Potency [7]

CN[C@@H](Cc1c[nH]c2ccccc12)C(=O)O
inactive: Potency [8] | activity change, negative = inhibition ([9]; at 57.5 µM (top of the series)) 2.25% | Potency [10] | Potency [11] | Potency [1] | Potency [2] | Potency [3] | Potency [4]
-7.03%: max response [9, 35]
3.12%: max response [9, 36]

O=C1C[C@@H](c2ccc(O)cc2)Oc2cc(O)cc(O)c21
56.8%: parasite growth, % of control (lower = inhibition) [14]
active: Potency [12] 7.94 µM
inactive: activity change, negative = inhibition ([9]; at 25.7 µM (top of the series)) 0.577% | Potency [1] | Potency [2] | Potency [3] | Potency [4] | Potency [6]
-14.1%: max response [9, 36]
-18.3%: max response [9, 35]
72.2%: parasite growth remaining, % of DMSO control (lower = more inhibition) [13]

C=C1C2C[C@]3(C4CC5[C@@]6(C)CC[C@H](O)[C@@]5(C3CC2=O)C4[N+]([O-])(CC)C6)[C@@H]1O (some centres not stated)
inactive: Potency [1] | Potency [2] | Potency [3] | Potency [4] | Potency [7]

Cc1ccc(C(C)(O)c2nc3ccccc3s2)c(C)c1 (configuration not stated)
inactive: Potency [1] | Potency [2] | Potency [3] | Potency [4] | Potency [15]

OC1(c2ccc(Cl)cc2)CCN(Cc2c[nH]c3ccccc23)CC1
-29.2%: max response [9, 35]
active: Potency [17] 2.51 µM | Potency [18] 0.316 µM | Potency [19] 10 µM | Potency [20] 11.2 µM | Potency [23] 7.08 µM | Potency [24] 8.91 µM | Potency [25] 5.01 µM | Potency [26] 10 µM | Potency [27] 3.98 µM | Potency [28] 10 µM | Potency [29] 2.33 µM
-25.1%: max response [9, 36]
inactive: Potency [16] | Potency [8] | outcome [21] | outcome [22] | activity change, negative = inhibition ([9]; at 57.5 µM (top of the series)) 1.03% | Potency [30] | Potency [31] | outcome [32] | Potency [1] | Potency [2] | Potency [3] | Potency [4]

Cn1cnc2c(F)c(Nc3ccc(Br)cc3F)c(C(=O)NOCCO)cc21
inactive: Potency [1] | Potency [2] | Potency [3] | Potency [4] | Potency [15]

O=C(O)CF
inactive: Potency [8] | Potency [33] | outcome [34] | activity change, negative = inhibition ([9]; at 57.5 µM (top of the series)) 3.91% | Potency [1] | Potency [2] | Potency [3] | Potency [4]
13%: max response [9, 36]
8.93%: max response [9, 35]

CC[C@@H]([C@H](C)O)n1ncn(-c2ccc(N3CCN(c4ccc(OCC5CO[C@@](Cn6cncn6)(c6ccc(F)cc6F)C5)cc4)CC3)cc2)c1=O (some centres not stated)
inactive: Potency [1] | Potency [2] | Potency [3] | Potency [4] | Potency [15]
